# Rab9 promoter act: activators of Rab9 promoter; Huh7 Rab9 promoter-luciferase reporter, luminescence, 24 h; AID 485297; actives 2.8% (n = 320,000); Potency, µM (top dose mostly 9.22 µM), inactives show at the top dose activation, negative = inhibition, most hits filed as activators; also: % of control where 0% means no effect; nearly all actives have a fitted effect of over 60% in size
#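 Rab9 promoter-driven luciferase in stably transfected Huh7 cells; 1500 cells/well rested 2 h, exposed to compound in DMSO for 24 h at 37 °C, 5% CO2. Luminescence read 10 min after adding luciferase reagent at ambient temperature.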
# Luc counter: Kinase-Glo luciferase inhibition (counter-screen). Potency, µM (series often up to 38.3 µM), without a hit: at the top dose activity change, negative = inhibition, hits mostly inhibitors. actives 0.28% (n = 200,000). AID 1379. Kinase-Glo luciferase, ATP luminescence, 8 min; also: % is scaled to controls: 0 for no effect and ±100 for the full control effect; nearly all actives have a fitted effect of over 60% in size
#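 Inhibition of Kinase-Glo luciferase light generation was assessed at 10 uM ATP in pH 7.2 imidazole buffer, with luminescence measured after eight minutes at ambient temperature.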
# ELG1 genotox: induces genotoxicity in HEK293T cells with luciferase-tagged ELG1; HEK293T ELG1-luciferase reporter, luminescence, 16 h; AID 504466; Potency, µM (top dose mostly 46 µM), without a hit: top-dose activity change, positive = activation, hits mostly activators; actives 1.3% (n = 330,000); also: % of control where 0% means no effect; nearly all actives have a fitted effect of over 60% in size
#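 Genotoxicity was scored as increased ELG1-luciferase reporter signal, measured by ONE-Glo luminescence (30 min, room temperature). Compound or vehicle exposure of the HEK293T reporter cells lasted 16 hr at 37°C.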
# FLuc modulator: firefly luciferase modulation, counter-screen for miR-21 project; Potency, µM (doses to about 57.5 µM), without a hit: at the highest dose activity change, negative = inhibition, actives largely listed as inhibitors; actives 6.9% (n = 360,000); AID 588342; purified FLuc, Km substrates, luminescence inhibition;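 also: plate controls were vehicle for no effect and reference inhibitor for full effect; nearly all actives have a fitted effect of over 55% in size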
# Target sequence (P08659 whole entry, looked up): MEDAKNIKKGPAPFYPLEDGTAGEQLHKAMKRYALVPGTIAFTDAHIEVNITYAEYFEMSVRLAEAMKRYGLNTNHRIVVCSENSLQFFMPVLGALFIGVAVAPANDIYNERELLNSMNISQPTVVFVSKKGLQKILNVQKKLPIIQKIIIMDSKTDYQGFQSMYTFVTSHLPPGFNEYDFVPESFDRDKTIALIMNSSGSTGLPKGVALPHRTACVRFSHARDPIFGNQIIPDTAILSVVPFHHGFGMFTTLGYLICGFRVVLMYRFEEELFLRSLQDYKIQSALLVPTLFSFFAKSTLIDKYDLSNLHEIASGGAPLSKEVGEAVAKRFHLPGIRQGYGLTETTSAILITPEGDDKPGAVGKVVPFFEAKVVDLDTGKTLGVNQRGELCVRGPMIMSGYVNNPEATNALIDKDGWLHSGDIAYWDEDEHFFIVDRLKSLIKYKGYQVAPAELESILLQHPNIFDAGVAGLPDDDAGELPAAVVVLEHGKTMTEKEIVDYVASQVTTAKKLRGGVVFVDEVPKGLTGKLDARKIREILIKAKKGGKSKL
#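 Biochemical qHTS of compounds, final roughly 60 µM downward over six points, against 10 nM purified firefly luciferase using Km concentrations of substrates (10 uM D-luciferin, 10 uM ATP) in Tris acetate pH 7.5 buffer; luminescence output.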
# SMN2 splice enh: increases expression of the SMN2 splice variant | HEK293 SMN2-luciferase splicing reporter, luminescence, 30-36 h | Potency, µM (highest dose often 46.1 µM), inactives show at the top dose activity change, positive = activation, hits mostly activators | actives 2.8% (n = 210,000); also: % of control where 0% means no effect; nearly all actives have a fitted effect of over 55% in size
#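 qHTS luciferase splicing reporter: luminescence rises when SMN2 exon 7 is included in transfected HEK293 cells. Compound exposure lasted 30-36 h at 37C, with 4.5 mM final sodium butyrate as control, followed by a ONE-Glo read.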
# NPC1 promoter act: NPC1 promoter activation | actives 2.4% (n = 320,000) | Huh7 NPC1 promoter luciferase reporter, 24 h | Potency, µM (series often up to 9.22 µM), without a hit: top-dose activation, most hits filed as activators; also: % of control where 0% means no effect; nearly all actives have a fitted effect of over 60% in size
#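 Huh7 cells stably carrying NPC1 promoter–luciferase, plated in Opti-MEM with 10% FBS for 2 h, were exposed to compound in DMSO for 24 h at 37 °C; luciferase reagent was added for 10 min and luminescence read.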
# An asterisk follows results filed as active; ? = inconclusive; . = no result shown; [ ] = remark or other dose. Sampled rows, rich in hits. Any-hit rate of the full collection: about 7.3%. Calls follow the shape of the dose curve; as a rule, active = well fitted curve in the direction sought with a large enough effect; inconclusive = small, poorly fitted or top-dose-only effect, or another doubt; inactive = no such curve, though single readings can be large; an effect the other way counts as inactive or inconclusive. Potency is read from the fitted curve at half-maximal effect.
SMILES,Rab9 promoter act,Luc counter,ELG1 genotox,FLuc modulator,SMN2 splice enh,NPC1 promoter act
Cc1ccc2nc(N3C(=O)C(O)=C(C(=O)c4cc5ccccc5o4)C3c3cccs3)sc2c1 (stereo unspecified),21.3%,-0.6%,?,4.78µM*,8.8%,26.7%
Cc1c(NC(=O)C(C)OC(=O)c2cc(-c3cccc4ccccc34)nc3ccccc23)c(=O)n(-c2ccccc2)n1C (stereo unspecified),-4.1%,1.4%,-6.7%,-16.3%,-13.7%,-0.3%
Clc1ccc(-n2ncc3c(NCc4ccccn4)ncnc32)cc1,?,-5.7%,-2.8%,.,4.8%,?
O=c1c2c3c(sc2nc2n1CCCCC2)CCCC3,?,2.7%,23.1µM*,19µM*,?,?
Cc1ccc(OCC(=O)Nc2ccc3nn(-c4ccc(Cl)cc4)nc3c2)cc1,.,.,.,1.6%,-16.5%,.
CC(=O)Nc1ccc(NC(=O)C(C)OC(=O)c2ccccc2Sc2ccccc2C#N)cc1 (stereo unspecified),-1.3%,-0.4%,3.2%,0.1%,-3.3%,-1.9%
CN(CC(=O)NCc1ccc(F)cc1)Cc1cccc(Cl)c1,3.9%,.,-2.0%,0.4%,.,-1.9%
COC(=O)c1c(C)[nH]c(C=Nc2ccc(OC)cc2)c1C,-1.9%,.,5.4%,7.57µM*,.,3.0%
Cc1cc(N2CCN(C)CC2)nc2ccc(NC(=O)c3ccc(C(C)(C)C)cc3)cc12,.,.,.,?,-96.7%,.
Cc1c(C(=O)Nc2nc3ccccc3[nH]2)oc2ccccc12,3.98µM*,-5.8%,?,3.01µM*,10µM*,?
CC(C)(C)C1CCc2c(C(=O)NNC(=O)/C=C/C(=O)O)csc2C1 (stereo unspecified),6.0%,-1.5%,-0.9%,23.9µM*,4.3%,-0.8%
Cc1ccccc1/C=N/N=C1/NC(=O)CCS1,1.2%,.,10.0%,?,.,16.1%
CN(C)c1ccc(C=C2C(=O)OC(C)(C(C)(C)C)OC2=O)cc1 (stereo unspecified),6.7%,-2.9%,-0.1%,9.53µM*,2.5%,-0.7%
Cc1ccc(COc2ccccc2-c2cc(C(=O)N/N=C/c3cccnc3)[nH]n2)cc1,-21.3%,.,-15.1%,-6.5%,.,-27.1%
COc1cccc(N2CCC(N3CCN(C)C(CCO)C3)CC2)c1 (stereo unspecified),2.1%,.,1.7%,-6.9%,.,0.5%
Cc1nc2ccc(N=NC3=C(O)CC(C)(C)CC3=O)cc2s1,1.6%,-4.8%,?,4.26µM*,?,-2.2%
COCCCn1c2nc3ccccc3nc2c2c(=O)n(Cc3ccccc3Cl)cnc21,-4.3%,.,11.0%,-0.4%,.,0.9%
c1ccc(CCn2nnnc2C(c2cccnc2)N2CCN(c3nc4ccccc4s3)CC2)cc1 (stereo unspecified),4.6%,2.4%,-17.0%,-0.5%,-17.0%,-2.9%
Cc1ccccc1OCC(=O)OCC(=O)Nc1ccc2c(c1)OCO2,.,.,2.3%,.,.,.
CCOC(=O)c1oc2ccccc2c1NC(=O)CN1CCN(C)CC1,-9.8%,10.6%,2.8%,10.1%,-2.2%,-0.1%
CC1(C)CC(=O)c2sc(NS(=O)(=O)Cc3ccccc3)nc2C1,18.7%,7.8%,12.5%,?,?,0.8%
Cc1ccc(C)c(-n2[nH]c3c4c(ccc3c2=O)C(=O)c2ccccc2C4=O)c1,6.8%,-7.3%,-7.0%,15.1µM*,-21.4%,1.1%
CCOc1cc(/C=N/Nc2nc3ccccc3[nH]2)cc(Br)c1OCC(=O)N(C)C,-0.4%,-1.4%,-15.1%,23.9µM*,-82.2%,-0.4%
c1ccc(-n2nnc(-c3cccnc3)n2)cc1,2.82µM*,.,?,13.5µM*,.,3.98µM*
Cc1ccc2cc(/C=C/C(=O)c3ccco3)c(Cl)nc2c1,2.51µM*,.,?,?,.,?
SMILES,Rab9 promoter act,Luc counter,ELG1 genotox,FLuc modulator,SMN2 splice enh,NPC1 promoter act
COc1cc(C=O)ccc1O,.,1.6%,.,.,2.0%,.
COc1ccc(/C=C(\C#N)C(=O)N=CN(C)C)cc1,-1.8%,-4.6%,0.9%,13.5µM*,-5.3%,-0.4%
CC(=O)N1CCN(c2ccc(NS(=O)(=O)c3ccc(C)cc3)cc2)CC1,-2.5%,.,-2.7%,-1.7%,.,4.1%
Clc1ccc(/C=C/c2ncc3ccccn23)cc1,1µM*,-0.4%,?,6.75µM*,.,1.58µM*
Cc1ccc(OCCC(=O)N(Cc2ccccc2)c2c(N)n(Cc3ccccc3)c(=O)[nH]c2=O)cc1,-2.4%,.,0.6%,3.7%,.,-7.9%
O=C(COc1ccccc1Cl)NC(=O)NC1CCCCC1,-2.9%,.,5.1%,?,.,7.5%
CN(c1ccccc1C(=O)Nc1ccc2c(c1)OCO2)S(C)(=O)=O,-3.0%,0.0%,0.9%,-4.7%,-3.6%,-2.5%
CCc1ccc(NC(=O)COC(=O)c2ccc(Cl)c(S(=O)(=O)N3CCCCCC3)c2)cc1,2.4%,0.5%,1.1%,2.6%,8.3%,14.0%
COc1cc(/C=C2/CCc3ccccc3C2=O)cc(OC)c1OC,-2.1%,0.1%,-6.3%,?,-53.5%,0.7%
O=C(COC(=O)c1cccnc1Cl)NCc1ccc2c(c1)OCO2,0.6%,.,0.0%,1.6%,.,-3.9%
CC(C)(C)NC(=O)NC(=O)COc1ccc(Br)cc1Br,0.631µM*,-1.2%,2.06µM*,0.675µM*,6.31µM*,1.26µM*
CC1(C)CC(NS(=O)(=O)c2cccc3ccccc23)CC(C)(C)N1,1.2%,.,-0.3%,-2.3%,.,10.7%
COc1ccc(OCc2cc(C(=O)NCCc3ccccc3)no2)c(Cl)c1,2.4%,.,-5.1%,?,.,-20.2%
COc1cc(/C=C/[N+](=O)[O-])ccc1OCc1cccc(C(=O)O)c1,1.26µM*,-6.5%,?,0.213µM*,1.26µM*,1µM*
COc1ccc(OCc2cccc(C(=O)O)c2)cc1,1µM*,?,.,0.0301µM*,0.0398µM*,0.0006µM*
Cc1nc(Nc2ccccc2Cl)sc1C(=O)Nc1ccccc1,-1.0%,-0.2%,7.9%,19µM*,20.5%,15.7%
Cc1csc(NC(=O)COc2ccc3c(c2)CCC3)n1,3.55µM*,.,?,12µM*,.,?
Cc1ccc(Nc2nnc(SCC(=O)NC(Cc3c[nH]c4ccccc34)C(=O)O)s2)cc1 (stereo unspecified),-2.7%,2.1%,3.7%,19µM*,7.4%,-1.8%
COCCn1c(=O)[nH]c2cc(C(=O)NCc3ccccc3Cl)ccc2c1=O,.,.,.,-0.7%,3.98µM*,.
CCC(=O)Nc1ccc(-c2ccc(N3CCC(C)CC3)nn2)cc1,1.41µM*,.,?,9.53µM*,.,2.82µM*
COc1ccc(NC(=O)NC2CCCc3ccccc32)cc1 (stereo unspecified),9.9%,.,1.1%,-2.6%,.,9.1%
COc1ccc(NC(=O)c2ccccc2)c([N+](=O)[O-])c1,2.82µM*,-5.3%,?,?,?,?
CC(=O)c1ccc(N/C=C/C(=O)c2ccc(Br)cc2)cc1,3.98µM*,.,6.51µM*,-4.6%,.,2.82µM*
CCOc1cc(/C=C(\C#N)C(=O)Nc2ccccn2)ccc1O,0.5%,.,9.1%,16.9µM*,.,-7.3%

# Bioassay records as filed in PubChem.
